The supplement of paper PMC4466140

B1: unnamed (peptide)
chain: KRRAPPPVPKKPSSR
B2: unnamed (peptide)
chain: NFFRKKLGIPRKLKR
B3: unnamed (peptide)
chain: NGRRRPKFRVQLSGN

molecular target: CaNbp2; assay: SPOT peptide array binding signal intensity (averaged, normalized) (arbitrary units (background-subtracted, floor 0; scale differs between SH3 domains)); higher = stronger binding of the SH3 domain to the peptide
Procedure, shortened: (§1)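 To measure binding, SH3 domains from four yeast species were fused to GST, expressed in E. coli BL21(DE3) and purified on glutathione Sepharose. Each domain was incubated at 10 μg/ml overnight at 4°C on cellulose membranes with synthetic 15-mer peptides whose cysteines were replaced by serines. Anti-GST antibody, an HRP anti-mouse secondary and luminol were used for detection, and images were quantified with Genespotter. Reported binding signal is normalized, background-subtracted spot intensity averaged over replicates, in arbitrary units that differ between domains.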

Binder	SPOT peptide array binding signal intensity
B1	2600
B2	189
B3	762

molecular target: CaRvs167; assay: as above
Procedure, shortened: as §1

Binder	SPOT peptide array binding signal intensity
B1	130
B2	8.83
B3	80.3

molecular target: CaRvs167-3; assay: as above
Procedure, shortened: as §1

Binder	SPOT peptide array binding signal intensity
B1	21.8
B2	47
B3	232

molecular target: CaSho1; assay: as above
Procedure, shortened: as §1

Binder	SPOT peptide array binding signal intensity
B1	269
B2	447
B3	1190

molecular target: CaSla1-D1-D2; assay: as above
Procedure, shortened: as §1

Binder	SPOT peptide array binding signal intensity
B1	3450
B2	11
B3	295

molecular target: CaSla1-D3; assay: as above
Procedure, shortened: as §1

Binder	SPOT peptide array binding signal intensity
B1	1040
B2	2.5
B3	84

molecular target: ScAbp1; assay: as above
Procedure, shortened: as §1

Binder	SPOT peptide array binding signal intensity
B1	3030
B2	146
B3	130

molecular target: ScBbc1; assay: as above
Procedure, shortened: as §1

Binder	SPOT peptide array binding signal intensity
B1	669
B2	4.5
B3	28.8

molecular target: ScBem1-D1; assay: as above
Procedure, shortened: as §1

Binder	SPOT peptide array binding signal intensity
B1	29
B2	14
B3	166

molecular target: ScBzz1-D1; assay: as above
Procedure, shortened: as §1

Binder	SPOT peptide array binding signal intensity
B1	2330
B2	9
B3	41

molecular target: ScBzz1-D2; assay: as above
Procedure, shortened: as §1

Binder	SPOT peptide array binding signal intensity
B1	82.5
B2	13.5
B3	104

molecular target: ScCyk3; assay: as above
Procedure, shortened: as §1

Binder	SPOT peptide array binding signal intensity
B1	13
B2	53
B3	131

molecular target: ScFus1; assay: as above
Procedure, shortened: as §1

Binder	SPOT peptide array binding signal intensity
B1	45.5
B2	314
B3	2430

molecular target: ScHof1; assay: as above
Procedure, shortened: as §1

Binder	SPOT peptide array binding signal intensity
B1	0.5
B2	1.25
B3	6.5

molecular target: ScHse1; assay: as above
Procedure, shortened: as §1

Binder	SPOT peptide array binding signal intensity
B1	448
B2	1910
B3	3000

molecular target: ScLsb1; assay: as above
Procedure, shortened: as §1

Binder	SPOT peptide array binding signal intensity
B1	517
B2	13.5
B3	6

molecular target: ScLsb2; assay: as above
Procedure, shortened: as §1

Binder	SPOT peptide array binding signal intensity
B1	684
B2	8
B3	14

molecular target: ScLsb3; assay: as above
Procedure, shortened: as §1

Binder	SPOT peptide array binding signal intensity
B1	4730
B2	103
B3	719

molecular target: ScLsb4; assay: as above
Procedure, shortened: as §1

Binder	SPOT peptide array binding signal intensity
B1	105
B2	3
B3	42.5

molecular target: ScMyo3; assay: as above
Procedure, shortened: as §1

Binder	SPOT peptide array binding signal intensity
B1	439
B2	≤ 0
B3	1.5

molecular target: ScMyo5; assay: as above
Procedure, shortened: as §1

Binder	SPOT peptide array binding signal intensity
B1	380
B2	0.5
B3	4.75

molecular target: ScNbp2; assay: as above
Procedure, shortened: as §1

Binder	SPOT peptide array binding signal intensity
B1	6200
B2	68
B3	489

molecular target: ScPex13; assay: as above
Procedure, shortened: as §1

Binder	SPOT peptide array binding signal intensity
B1	512
B2	0.5
B3	4

molecular target: ScRvs167; assay: as above
Procedure, shortened: as §1

Binder	SPOT peptide array binding signal intensity
B1	1260
B2	2.33
B3	52.7

molecular target: ScSho1; assay: as above
Procedure, shortened: as §1

Binder	SPOT peptide array binding signal intensity
B1	3480
B2	473
B3	2060

molecular target: ScSla1-D1-D2; assay: as above
Procedure, shortened: as §1

Binder	SPOT peptide array binding signal intensity
B1	4950
B2	38.5
B3	693

molecular target: ScSla1-D3; assay: as above
Procedure, shortened: as §1

Binder	SPOT peptide array binding signal intensity
B1	1400
B2	6.25
B3	6.5

molecular target: SpAbp1-D1; assay: as above
Procedure, shortened: as §1

Binder	SPOT peptide array binding signal intensity
B1	6350
B2	462
B3	561

molecular target: SpBbc1; assay: as above
Procedure, shortened: as §1

Binder	SPOT peptide array binding signal intensity
B1	192
B2	3
B3	13

molecular target: SpBzz1-D1; assay: as above
Procedure, shortened: as §1

Binder	SPOT peptide array binding signal intensity
B1	1370
B2	50
B3	162

molecular target: SpBzz1-D2; assay: as above
Procedure, shortened: as §1

Binder	SPOT peptide array binding signal intensity
B1	1470
B2	≤ 0
B3	0.75

molecular target: SpCyk3; assay: as above
Procedure, shortened: as §1

Binder	SPOT peptide array binding signal intensity
B1	2.5
B2	≤ 0
B3	4

molecular target: SpHof1; assay: as above
Procedure, shortened: as §1

Binder	SPOT peptide array binding signal intensity
B1	218
B2	87
B3	269

molecular target: SpHof1-2; assay: as above
Procedure, shortened: as §1

Binder	SPOT peptide array binding signal intensity
B1	37.8
B2	1.25
B3	12.5

molecular target: SpHof1-3; assay: as above
Procedure, shortened: as §1

Binder	SPOT peptide array binding signal intensity
B1	591
B2	998
B3	788

molecular target: SpHse1; assay: as above
Procedure, shortened: as §1

Binder	SPOT peptide array binding signal intensity
B1	179
B2	1560
B3	1140

molecular target: SpLsb1; assay: as above
Procedure, shortened: as §1

Binder	SPOT peptide array binding signal intensity
B1	1780
B2	25.5
B3	10.5

molecular target: SpLsb4; assay: as above
Procedure, shortened: as §1

Binder	SPOT peptide array binding signal intensity
B1	2060
B2	19
B3	294

molecular target: SpMyo1; assay: as above
Procedure, shortened: as §1

Binder	SPOT peptide array binding signal intensity
B1	416
B2	0.5
B3	18.8

molecular target: SpNbp2; assay: as above
Procedure, shortened: as §1

Binder	SPOT peptide array binding signal intensity
B1	188
B2	63.5
B3	1300

molecular target: SpPex13; assay: as above
Procedure, shortened: as §1

Binder	SPOT peptide array binding signal intensity
B1	22
B2	5
B3	62.5

molecular target: SpRvs167; assay: as above
Procedure, shortened: as §1

Binder	SPOT peptide array binding signal intensity
B1	1820
B2	3.67
B3	14.2

molecular target: SpSla1-D1-D2; assay: as above
Procedure, shortened: as §1

Binder	SPOT peptide array binding signal intensity
B1	1660
B2	≤ 0
B3	≤ 0

molecular target: SpSla1-D3; assay: as above
Procedure, shortened: as §1

Binder	SPOT peptide array binding signal intensity
B1	1.5
B2	17.5
B3	43

molecular target: AgAbp1; assay: as above
Procedure, shortened: as §1

Binder	SPOT peptide array binding signal intensity
B2	227
B3	206

molecular target: AgBbc1; assay: as above
Procedure, shortened: as §1

Binder	SPOT peptide array binding signal intensity
B2	12
B3	71

molecular target: AgBem1-D1; assay: as above
Procedure, shortened: as §1

Binder	SPOT peptide array binding signal intensity
B2	94
B3	339

molecular target: AgBzz1-D1; assay: as above
Procedure, shortened: as §1

Binder	SPOT peptide array binding signal intensity
B2	20
B3	84

molecular target: AgBzz1-D2; assay: as above
Procedure, shortened: as §1

Binder	SPOT peptide array binding signal intensity
B2	45
B3	46

molecular target: AgCyk3; assay: as above
Procedure, shortened: as §1

Binder	SPOT peptide array binding signal intensity
B2	1.5
B3	5

molecular target: AgFus1; assay: as above
Procedure, shortened: as §1

Binder	SPOT peptide array binding signal intensity
B2	142
B3	1440

molecular target: AgHof1; assay: as above
Procedure, shortened: as §1

Binder	SPOT peptide array binding signal intensity
B2	13.2
B3	47.8

molecular target: AgHse1; assay: as above
Procedure, shortened: as §1

Binder	SPOT peptide array binding signal intensity
B2	1980
B3	1600

molecular target: AgLsb1; assay: as above
Procedure, shortened: as §1

Binder	SPOT peptide array binding signal intensity
B2	3.5
B3	16.5

molecular target: AgLsb4; assay: as above
Procedure, shortened: as §1

Binder	SPOT peptide array binding signal intensity
B2	99
B3	379

molecular target: AgMyo5; assay: as above
Procedure, shortened: as §1

Binder	SPOT peptide array binding signal intensity
B2	2
B3	1.5

molecular target: AgNbp2; assay: as above
Procedure, shortened: as §1

Binder	SPOT peptide array binding signal intensity
B2	44
B3	430

molecular target: AgRvs167; assay: as above
Procedure, shortened: as §1

Binder	SPOT peptide array binding signal intensity
B2	5.33
B3	9

molecular target: AgSho1; assay: as above
Procedure, shortened: as §1

Binder	SPOT peptide array binding signal intensity
B2	73
B3	269

molecular target: AgSla1-D1-D2; assay: as above
Procedure, shortened: as §1

Binder	SPOT peptide array binding signal intensity
B2	368
B3	462

molecular target: AgSla1-D3; assay: as above
Procedure, shortened: as §1

Binder	SPOT peptide array binding signal intensity
B2	1.5
B3	13

molecular target: CaAbp1-D1; assay: as above
Procedure, shortened: as §1

Binder	SPOT peptide array binding signal intensity
B2	1000
B3	596

molecular target: CaAbp1-D2; assay: as above
Procedure, shortened: as §1

Binder	SPOT peptide array binding signal intensity
B2	1180
B3	855

molecular target: CaBbc1; assay: as above
Procedure, shortened: as §1

Binder	SPOT peptide array binding signal intensity
B2	31.5
B3	134

molecular target: CaBem1-D1; assay: as above
Procedure, shortened: as §1

Binder	SPOT peptide array binding signal intensity
B2	4
B3	74.5

molecular target: CaBzz1-D1; assay: as above
Procedure, shortened: as §1

Binder	SPOT peptide array binding signal intensity
B2	47.5
B3	185

molecular target: CaBzz1-D2; assay: as above
Procedure, shortened: as §1

Binder	SPOT peptide array binding signal intensity
B2	26
B3	114

molecular target: CaCyk3; assay: as above
Procedure, shortened: as §1

Binder	SPOT peptide array binding signal intensity
B2	≤ 0
B3	33

molecular target: CaFus1; assay: as above
Procedure, shortened: as §1

Binder	SPOT peptide array binding signal intensity
B2	729
B3	3650

molecular target: CaHof1; assay: as above
Procedure, shortened: as §1

Binder	SPOT peptide array binding signal intensity
B2	0.5
B3	0.75

molecular target: CaHse1; assay: as above
Procedure, shortened: as §1

Binder	SPOT peptide array binding signal intensity
B2	37.2
B3	202

molecular target: CaLsb1; assay: as above
Procedure, shortened: as §1

Binder	SPOT peptide array binding signal intensity
B2	1
B3	4

molecular target: CaLsb4; assay: as above
Procedure, shortened: as §1

Binder	SPOT peptide array binding signal intensity
B2	≤ 0
B3	238

molecular target: CaMyo5; assay: as above
Procedure, shortened: as §1

Binder	SPOT peptide array binding signal intensity
B2	0.75
B3	4
